# Results taken from ChEMBL document CHEMBL3988442, “University of Dundee, Small-Polar-MMV Screening Library” (2021).
# For some of these results: Results with a measured potency or affinity are listed apart.
# Tests used:
# Design in all cases: scale not given: direction of the effect not stated beside the values
# [1] = target: Protein translocase subunit SecA (Escherichia coli (strain K12)) (UniProt P10408); experiment: Assay to Identify E. coli SecA ATPase Inhibitors; type: functional; conditions: 30 µM
# [2] = target: T1, Ubiquitin-activating enzyme e1, putative (Leishmania donovani (strain BPK282A1)) (UniProt E9BSI1); experiment: Leishmania donovani Ubiquitin Activating Enzyme (LdE1); type: functional; conditions: 30 µM
# T1 sequence (whole entry): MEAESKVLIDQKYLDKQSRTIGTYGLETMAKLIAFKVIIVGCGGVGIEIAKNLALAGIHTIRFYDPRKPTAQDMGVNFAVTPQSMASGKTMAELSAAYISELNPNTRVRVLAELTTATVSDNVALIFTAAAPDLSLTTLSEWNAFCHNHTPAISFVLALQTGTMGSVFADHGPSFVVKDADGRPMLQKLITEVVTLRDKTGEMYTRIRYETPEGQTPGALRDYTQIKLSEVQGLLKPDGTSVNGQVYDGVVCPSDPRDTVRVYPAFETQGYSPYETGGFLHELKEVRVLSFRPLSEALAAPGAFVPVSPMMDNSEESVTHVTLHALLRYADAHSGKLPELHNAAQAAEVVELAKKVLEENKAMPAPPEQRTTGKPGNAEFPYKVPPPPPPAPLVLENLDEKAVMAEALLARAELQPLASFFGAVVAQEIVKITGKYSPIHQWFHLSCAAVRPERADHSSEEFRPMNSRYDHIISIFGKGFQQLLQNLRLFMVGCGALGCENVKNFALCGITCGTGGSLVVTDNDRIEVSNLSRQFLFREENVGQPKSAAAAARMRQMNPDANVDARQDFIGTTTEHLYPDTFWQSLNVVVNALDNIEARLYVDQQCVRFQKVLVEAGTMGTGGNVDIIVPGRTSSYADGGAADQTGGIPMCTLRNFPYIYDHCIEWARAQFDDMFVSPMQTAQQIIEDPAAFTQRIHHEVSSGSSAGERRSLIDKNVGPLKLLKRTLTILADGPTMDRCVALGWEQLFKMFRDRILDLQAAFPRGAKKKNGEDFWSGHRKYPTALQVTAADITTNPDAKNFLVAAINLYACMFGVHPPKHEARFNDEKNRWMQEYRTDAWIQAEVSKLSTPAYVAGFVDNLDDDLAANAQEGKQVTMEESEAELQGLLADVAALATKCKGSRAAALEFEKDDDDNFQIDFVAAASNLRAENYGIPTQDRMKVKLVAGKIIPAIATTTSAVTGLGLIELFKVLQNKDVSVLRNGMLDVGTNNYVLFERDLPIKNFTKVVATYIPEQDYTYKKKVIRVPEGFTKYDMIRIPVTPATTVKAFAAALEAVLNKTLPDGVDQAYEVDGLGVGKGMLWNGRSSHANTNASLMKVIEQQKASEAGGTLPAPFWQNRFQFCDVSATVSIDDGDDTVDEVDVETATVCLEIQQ
# [3] = target: AMP-activated protein kinase, AMPK (Homo sapiens) (UniProt P54646+O43741+P54619+Q9UGJ0+Q9Y478+Q13131+Q9UGI9); experiment: AMP-dependent Kinase enzyme assay. An in vitro enzyme assay that detects ADP turnover that is directly proportional to AMPK activity. This uses naive AMPK that is activated during the assay with MK-8722; type: functional; conditions: 30 µM
# [4] = target: Sialic acid-binding Ig-like lectin 9 (Homo sapiens) (UniProt Q9Y336); experiment: Hs-Siglec9 ALPHAscreen SOP 20170721; conditions: 10 µM
# Trypanosoma cruzi = experiment: Trypanosoma cruzi phosphomannomutase and mannose-1-phosphate guanylyltransferase assay; type: functional; conditions: 10 µM
# [5] = target: T2, Arginase-2, mitochondrial (Homo sapiens) (UniProt P78540); experiment: in vitro enzyme assay to detect the production of urea directly proportional to the activity of Arginase II; type: functional; conditions: 33.3 µM; note: in the data most compounds retested in dose-response had high values
# T2 sequence (whole entry): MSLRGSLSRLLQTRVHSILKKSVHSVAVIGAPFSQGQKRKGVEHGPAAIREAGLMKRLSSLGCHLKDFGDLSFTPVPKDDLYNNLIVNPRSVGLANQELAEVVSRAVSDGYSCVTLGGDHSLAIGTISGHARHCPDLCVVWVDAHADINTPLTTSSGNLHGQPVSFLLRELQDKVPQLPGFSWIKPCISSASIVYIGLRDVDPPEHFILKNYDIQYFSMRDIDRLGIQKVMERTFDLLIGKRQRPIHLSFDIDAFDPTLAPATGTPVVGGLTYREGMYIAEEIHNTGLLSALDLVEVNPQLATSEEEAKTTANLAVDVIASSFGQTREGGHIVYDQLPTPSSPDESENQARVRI
# [6] = target: T3, Proteasome subunit beta (Trypanosoma cruzi) (UniProt O96673); experiment: Trypanosoma cruzi proteasome chymotrypsin-like activity (TcProtChymo) assay.; note: in the data most compounds retested in dose-response had high values; type: functional; conditions: 9.37 µM
# T3 sequence (whole entry): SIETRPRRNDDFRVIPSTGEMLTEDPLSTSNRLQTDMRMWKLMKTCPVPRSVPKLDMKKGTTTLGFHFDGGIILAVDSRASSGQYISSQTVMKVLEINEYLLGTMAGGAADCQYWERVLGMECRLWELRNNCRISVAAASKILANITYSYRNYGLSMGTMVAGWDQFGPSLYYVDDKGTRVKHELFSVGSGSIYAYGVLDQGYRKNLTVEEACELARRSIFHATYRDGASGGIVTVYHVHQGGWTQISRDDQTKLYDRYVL
# Homo sapiens = species: Homo sapiens; experiment: To identify inhibition of the IFN signalling (Jak-Stat) pathway via expression of an eGFP reporter gene under the control of an IFN-stimulated response element (ISRE) containing MxA promoter.; type: functional; conditions: 30 µM
# [7] = target: T4, Tyrosyl-tRNA synthetase, putative (Trypanosoma cruzi (strain CL Brener)) (UniProt Q4DSP6); experiment: Trypanosoma cruzi tyrosyl tRNA synthetase (TcYRS) _High Tyrosine SOP; type: functional; conditions: 30 µM; note: in the data most compounds retested in dose-response had high values
# T4 sequence (whole entry): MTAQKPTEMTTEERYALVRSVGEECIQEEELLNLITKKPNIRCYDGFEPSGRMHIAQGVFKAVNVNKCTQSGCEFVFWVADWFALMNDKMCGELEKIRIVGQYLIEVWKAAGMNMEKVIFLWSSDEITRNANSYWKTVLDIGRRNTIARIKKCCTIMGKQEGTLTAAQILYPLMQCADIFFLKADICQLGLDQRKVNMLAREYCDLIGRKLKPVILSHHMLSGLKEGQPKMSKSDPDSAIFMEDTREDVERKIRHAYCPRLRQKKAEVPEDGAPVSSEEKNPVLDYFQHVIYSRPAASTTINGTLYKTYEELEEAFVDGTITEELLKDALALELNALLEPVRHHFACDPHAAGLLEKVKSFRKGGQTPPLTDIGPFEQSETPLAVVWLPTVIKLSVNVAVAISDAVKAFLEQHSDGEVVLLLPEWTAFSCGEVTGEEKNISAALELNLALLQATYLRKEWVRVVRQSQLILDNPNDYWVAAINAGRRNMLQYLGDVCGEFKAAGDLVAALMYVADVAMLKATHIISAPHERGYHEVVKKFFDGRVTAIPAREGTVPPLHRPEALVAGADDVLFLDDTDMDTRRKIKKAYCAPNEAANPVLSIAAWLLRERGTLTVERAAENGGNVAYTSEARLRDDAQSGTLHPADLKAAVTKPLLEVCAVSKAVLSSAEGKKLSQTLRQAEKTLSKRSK
# [8] = target: T4, Tyrosyl-tRNA synthetase, putative (Trypanosoma cruzi (strain CL Brener)); experiment: Trypanosoma cruzi tyrosyl tRNA synthetase (TcYRS) SOP; type: functional; conditions: 30 µM
# [9] = target: Chromo domain-containing protein 1 (Saccharomyces cerevisiae (strain ATCC 204508 / S288c) (Baker's yeast)) (UniProt P32657); experiment: ScCHD-1 Enzyme Inhibition Assay; type: functional; conditions: 30 µM; note: in the data most compounds retested in dose-response had high values
# Sequence of Chromo domain-containing protein 1 (Saccharomyces cerevisiae (strain ATCC 204508 / S288c) (Baker's yeast)) (P32657 whole entry, the tested form may be a part): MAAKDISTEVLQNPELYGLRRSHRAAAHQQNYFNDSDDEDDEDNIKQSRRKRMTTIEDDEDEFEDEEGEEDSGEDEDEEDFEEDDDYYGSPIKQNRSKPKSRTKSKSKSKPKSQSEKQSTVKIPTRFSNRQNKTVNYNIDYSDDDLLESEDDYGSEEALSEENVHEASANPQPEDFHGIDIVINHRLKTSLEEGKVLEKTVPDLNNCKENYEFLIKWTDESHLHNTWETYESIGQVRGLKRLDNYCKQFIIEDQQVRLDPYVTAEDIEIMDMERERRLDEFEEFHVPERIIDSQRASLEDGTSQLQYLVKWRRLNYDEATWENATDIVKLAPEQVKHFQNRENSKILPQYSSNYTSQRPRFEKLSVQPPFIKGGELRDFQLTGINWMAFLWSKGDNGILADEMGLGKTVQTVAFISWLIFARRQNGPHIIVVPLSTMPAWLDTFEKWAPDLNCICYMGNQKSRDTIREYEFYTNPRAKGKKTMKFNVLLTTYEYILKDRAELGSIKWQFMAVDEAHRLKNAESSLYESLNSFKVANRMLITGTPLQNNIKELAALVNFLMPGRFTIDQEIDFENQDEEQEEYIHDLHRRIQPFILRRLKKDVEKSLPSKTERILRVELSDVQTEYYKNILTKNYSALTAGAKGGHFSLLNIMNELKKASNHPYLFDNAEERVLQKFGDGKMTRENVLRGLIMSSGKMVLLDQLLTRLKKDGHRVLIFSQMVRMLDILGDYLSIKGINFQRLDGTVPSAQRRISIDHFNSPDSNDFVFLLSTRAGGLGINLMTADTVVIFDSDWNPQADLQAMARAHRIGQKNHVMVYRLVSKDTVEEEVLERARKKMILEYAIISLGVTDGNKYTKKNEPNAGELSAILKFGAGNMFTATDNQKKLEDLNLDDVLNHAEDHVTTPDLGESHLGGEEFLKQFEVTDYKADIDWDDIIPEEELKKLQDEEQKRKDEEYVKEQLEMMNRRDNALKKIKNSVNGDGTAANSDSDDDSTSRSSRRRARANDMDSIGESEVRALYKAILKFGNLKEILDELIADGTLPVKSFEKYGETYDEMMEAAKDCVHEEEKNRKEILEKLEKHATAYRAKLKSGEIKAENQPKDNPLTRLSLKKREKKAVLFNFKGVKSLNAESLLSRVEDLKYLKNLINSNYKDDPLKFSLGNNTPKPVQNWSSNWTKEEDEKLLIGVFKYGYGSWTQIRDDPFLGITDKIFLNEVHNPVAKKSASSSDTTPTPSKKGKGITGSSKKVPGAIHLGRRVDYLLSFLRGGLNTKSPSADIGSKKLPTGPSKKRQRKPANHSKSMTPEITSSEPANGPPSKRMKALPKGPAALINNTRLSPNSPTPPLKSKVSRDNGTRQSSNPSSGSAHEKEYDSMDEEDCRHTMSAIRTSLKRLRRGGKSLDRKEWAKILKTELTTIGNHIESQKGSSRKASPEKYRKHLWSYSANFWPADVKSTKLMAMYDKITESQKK
# Sequence of Sialic acid-binding Ig-like lectin 9 (Homo sapiens) (Q9Y336 whole entry): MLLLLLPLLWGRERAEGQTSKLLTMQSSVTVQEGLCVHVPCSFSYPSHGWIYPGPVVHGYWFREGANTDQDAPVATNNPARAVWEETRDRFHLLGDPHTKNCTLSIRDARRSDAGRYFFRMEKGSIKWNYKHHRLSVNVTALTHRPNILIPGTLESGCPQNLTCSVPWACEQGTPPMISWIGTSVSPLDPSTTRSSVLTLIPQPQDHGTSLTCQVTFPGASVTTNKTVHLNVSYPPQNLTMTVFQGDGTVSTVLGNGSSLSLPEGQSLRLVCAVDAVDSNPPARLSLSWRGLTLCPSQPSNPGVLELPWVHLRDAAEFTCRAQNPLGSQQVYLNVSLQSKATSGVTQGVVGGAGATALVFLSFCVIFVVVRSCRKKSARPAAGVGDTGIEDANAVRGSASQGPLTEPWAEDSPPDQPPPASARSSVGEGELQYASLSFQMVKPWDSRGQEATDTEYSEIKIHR
# Sequence of Protein translocase subunit SecA (Escherichia coli (strain K12)) (P10408 whole entry): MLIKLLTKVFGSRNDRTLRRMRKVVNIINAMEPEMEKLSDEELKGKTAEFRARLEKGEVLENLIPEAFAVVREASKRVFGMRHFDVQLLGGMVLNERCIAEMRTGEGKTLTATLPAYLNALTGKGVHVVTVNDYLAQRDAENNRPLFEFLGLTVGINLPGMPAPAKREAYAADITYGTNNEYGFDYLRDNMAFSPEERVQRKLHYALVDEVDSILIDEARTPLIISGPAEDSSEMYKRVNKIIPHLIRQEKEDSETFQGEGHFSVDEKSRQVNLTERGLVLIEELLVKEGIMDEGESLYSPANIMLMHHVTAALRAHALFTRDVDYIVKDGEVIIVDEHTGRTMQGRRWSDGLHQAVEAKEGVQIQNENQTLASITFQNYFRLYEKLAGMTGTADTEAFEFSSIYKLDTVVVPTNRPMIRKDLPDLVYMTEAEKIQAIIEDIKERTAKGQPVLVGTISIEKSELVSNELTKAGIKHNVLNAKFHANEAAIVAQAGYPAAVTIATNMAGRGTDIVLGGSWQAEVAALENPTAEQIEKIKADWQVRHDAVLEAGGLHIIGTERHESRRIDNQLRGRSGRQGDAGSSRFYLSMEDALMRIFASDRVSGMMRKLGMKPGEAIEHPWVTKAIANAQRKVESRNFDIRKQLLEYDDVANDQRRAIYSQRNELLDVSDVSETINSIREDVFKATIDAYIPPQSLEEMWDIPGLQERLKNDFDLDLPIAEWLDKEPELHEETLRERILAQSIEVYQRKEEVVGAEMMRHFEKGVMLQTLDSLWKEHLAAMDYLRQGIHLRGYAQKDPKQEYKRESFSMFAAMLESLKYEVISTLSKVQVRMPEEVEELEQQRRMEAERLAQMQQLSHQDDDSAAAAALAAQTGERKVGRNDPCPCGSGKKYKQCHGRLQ
Structure (SMILES),Percent Effect [1] [%],Percent Effect [2] [%],Percent Effect [3] [%],Percent Effect [4] [%],Percent Effect (Trypanosoma cruzi) [%],Percent Effect [5] [%],Percent Effect [6] [%],Percent Effect (Homo sapiens) [%],Percent Effect [7] [%],Percent Effect [8] [%],Percent Effect [9] [%]
O=C(NCc1ccco1)C1CCCN1Cc1nc(-c2ccco2)no1 (stereo not given),-0.649,13.5,0.501,-7.57,-4.18,4.99,7.9,10.9,7.92,15.8,-0.371
CCOc1cc(/C=C/c2ncc(C(=O)O)s2)cc(Cl)c1OC,-1.71,8.86,6.6,1.04,-7.28,-4.52,12.3,10.1,0,7.59,-21.1
Cc1cc(C2CCCN(CCCS(=O)(=O)c3ccccc3)C2)n[nH]1 (stereo not given),-0.801,15.2,-4.79,-8.5,-3.87,6.46,4.34,18.4,4.43,11.4,-5.44
COc1ccc(CNCCc2cc(F)cc3c2OCOC3)cc1O,-5.67,4.17,-9.01,0.774,-2.62,-0.883,4.74,2.67,3.16,5.13,-2.11
CCN(Cc1ccccc1)C(=O)CN1CCCC(Cn2cncn2)C1 (stereo not given),-8.07,21.1,-3.72,18.3,3.64,2.16,8.38,-4.88,-4.43,23.5,-6.71
Cc1ccc(F)cc1S(=O)(=O)N(C)CC(N)=O,-2.13,11,-2.95,2.8,-1.19,-2.79,14.8,-1.31,9.38,16.1,-0.907
CC(C)c1nnc(CN2CCCC2Cn2cncn2)o1 (stereo not given),-4.03,18.2,-9.21,3.1,5.99,3.92,10.3,-4.77,6.8,24.4,-9.98
CN1CCN(C(=O)c2ccc(=O)n(C)c2)c2ccccc21,-6.34,18.9,-11,20.6,3.25,-0.554,2.51,6.73,16.8,25.6,-6.38
Cn1cc(CCC(=O)N2C[C@H]3CC[C@@H]2CN(Cc2ccccc2)C3)cn1,-5.96,4.17,9.13,-7.5,-1.07,-3.53,8.77,-28.4,1.05,5.13,-1.41
O=S(=O)(c1cccs1)N1CC[C@H](O)[C@@H]1Cc1ccncc1,-3.12,13.5,9.88,-0.784,-4.79,2.23,22.9,-0.0803,4.32,12.8,-1.7
Cc1nnc(NCc2ccccc2Cl)c(C#N)c1C,-1.72,-29.7,-32.4,-2.89,2.51,1.29,5.39,26.5,13.9,11,5.89
Cc1cccc(OCCC(=O)N2CCCN(CC(N)=O)CC2)c1C,-3.47,17.7,-7.09,14.1,1.6,-3.42,4.34,-12.7,1.48,16.5,-5.52
Cc1nn(C)c(C)c1C1CCCN1C(=O)c1ccc(Cl)o1 (stereo not given),-4.75,2.7,0.29,-6.5,4.88,-3.33,1.27,5.89,4.95,-6.1,1.72
CCC(C)NC(=O)c1ccccc1-n1cnnn1 (stereo not given),-6.55,5.33,0.166,2.83,-0.292,5.21,12.2,3.8,9.29,16.1,-6.11
Cc1noc(C)c1CN1CCc2nn(C(C)C)c(=O)cc2C1,-9.42,13.2,-66,20.3,9.8,5.04,12.9,-9.45,5.42,16.1,-9.78
O=C(c1cccnc1)N1C[C@@H]2CC[C@H](C1)N(Cc1cc(F)ccc1F)C2,0.34,11,29.4,-0.061,3.33,0,10.3,21.9,7.53,15,-7.41
O=C(C[C@@H]1COC[C@H]2CN(Cc3ccncc3)C[C@@H]12)N1CCOCC1,-1.31,12,-1.49,2.73,-6.88,-17.4,10.5,-2.62,0,2.56,-5.74
COc1cc2nc(C)n(CC(=O)O)c(=O)c2cc1OC,-4.09,6.67,6.76,2.01,-0.982,1.23,13.1,19.2,8.47,12.8,-7.94
Cc1nc(-c2ccsc2)ccc1C(=O)O,-3.65,4.17,0.691,-1,0.68,2.65,21.9,-3.42,5.26,10.3,-3.62
CCOCC1CN(C)Cc2cnn(CC3CCCC3)c21 (stereo not given),0.927,5.48,0.312,7.92,7.14,2,9.68,-29.3,7.29,11.1,-3.7
